The record followed here is PubChem BioAssay AID1508600 (Functional Genomics Laboratory (NCATS/FGL), 2020).

Screen size: about 53,000 sequences; about 3,700 (7%) were called active. This excerpt belongs to a sample that is enriched for actives. Values without a mark were called inactive.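 Rule for the calls: active = gene knockdowns whose robust z-score for IL-1 alpha signal is at least 2 or at most -2, so actives lie on both sides; inactive = the rest.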

A short description of the test: Components of the Cytosolic LPS Sensing Pathway: Gene Identification via Genome-wide siRNA Screen.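 Note: robust z of the log signal after scaling to non-targeting control siRNA wells of the plate.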 As to conditions: RAW264.7 macrophages, IL-1a HTRF, actives lie on both sides, screened at 100 nM (by protocol), cells primed 5 h with Pam3CSK4 first. A digest of the protocol:
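Knockdown: 100 nM siRNA, 48h, RAW264.7. Stimulation: Pam3CSK4 5 h, then LipidA via TransIT-TKO 24 h. Output: supernatant IL-1a HTRF, negative-control-normalized, log robust z-score; viability by CellTiter-Glo.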
A general note: Time-resolved FRET reads energy transfer from a long-lived donor to a nearby acceptor.
For CCAAUAUGAGACCAUCAUUTT against Sv2b, the z-score was 0.385.

Take GGUUUACCUCUAUGCUAUGTT against Upk3a: the z-score is 1.39. In the case of GGACAUGGAUCAAAGUUCATT against Zfp40, the z-score was -0.645. With GCUGAUUCCGUGUCCCAACTT against Gng2, the z-score is 3.42 (active). Take ACUUCCUGAUUGAGAGAAATT against Olfr497: the z-score is -0.319. Take UACUUGUAGCCAUGGCUCUTT against Olfr685: the z-score was 0.334. Next, CCCACAUCAUUGAGAUUCUTT against Olfr1508: -1.25; GCCAAUGGUCACGAACCUATT against Senp5: -0.217.

As for GCAGCAUGCCUGAAUAUUUTT against Prcp, the z-score was 0.172.

On to GCCGUAGGUUAGAGAAUCGTT against Nxnl1, for which the z-score was -0.348. With GGCCUACGAGAGGCAAAAATT against Hnf1a, the z-score was -2.05 (active). Take GCUAACGAUAUUUAUCACGTT against Olfr385: the z-score was -0.474. Next, GGUGUCCAGUCAAUAAGAGTT against Msx3: -0.0298; GGUCAUUCCCAUUAAACAGTT against Emc8: -2.57 (active). Next, GGAUGAUCGGCACUAUAACTT against Otulin: 1.81; GGUUAUCUCAAAACUCGACTT against Prox2: -0.119; GGAUAAGGUAAUCUCGGUATT against Olfr710: -0.472. Next, GGUGUUUGUUUCUAACUUCTT against Glcci1: -0.434; CGGAACCUUAUUUAAAACUTT against Sirt5: 0.732; CCCUUUAGCUUCCUAAUGUTT against Rhag: 0.11.

For CCUUACCCUGUUAUACAAGTT against Hirip3, the z-score was 2.69 (active). In the case of GGAGAAGGGCCUGAAGUAUTT against Lsm5 it was -1.77; in that of UCACCCUGUUCGUAAUCAUTT against Olfr467, -0.17. Next, GGGUUUAGCUCACUGAGUATT against Tm4sf5: -1.53.

With GGUGGCCAUUCUUCUGUUCTT against Dynll1, the z-score is 2.19 (active). Next, CCAACAUCUCUGUAUACUGTT against Olfr8: 0.178; GCGGAUGCAAAUCGAUGAATT against Cep135: -0.507; CGCAAGAUACCAACACUUATT against Flad1: -0.487.

In the case of CCGCUAUAUCACGGAGCAGTT against En1, the z-score was 2.45 (active).

On to CCUAAGAACCCUGAUCCUATT against A030005L19Rik, for which the z-score was 1.08. In the case of CCUGUUAUGACCGUUCAUGTT against Prpf4 it was 0.551; in that of GGGCAACUUUGAGUUCGAATT against Dok2, 0.294; in that of UCUUACAAACUAGCUCUCCTT against Crabp2, -0.777. For CCCUCCGAAAAUUUUUCUGTT against Defb14, the z-score was -0.363.

For the sequence “GGAGGAAAGUAUGAAGAAATT against Cyp2j9”, the z-score was -0.337.

GCUAACAUUGUAAAUGCACTT against Dmrta1: the z-score was 0.467. Take CGAUAUCUUACUUCUUUUGTT against E030011O05Rik: the z-score was 0.952.

As to GCUGGAAUACGUUGAUAUATT against Kcnab3, the z-score is 3.68 (active). Next, GGCAGCUUAGCUGUUCGUCTT against Socs4: -0.664. In the case of CGGGAGUAUCUGCUUCAGUTT against Ndufb4 it was 0.336; in that of GCGUAACUACUACAUGAAUTT against Ano9, -2.33 (active).

Consider GGUGACUUGCUUUAGAAAATT against Tnfaip8l1, for which the z-score was 0.184. Take CCCUGUUAAGGAAUGCAAATT against Chil1: the z-score is 0.367. In the case of GCAUUUGAUGAAGACUCGATT against Barx2 it was 0.467; in that of CAGCGAUCCAAGUACCUGGTT against Mbp, 0.568; in that of GGAAACCUGAUUAUCAUCATT against Olfr791, -0.337.

Take GGAGUGACUCCUACAAAAUTT against Ms4a4b: the z-score was -2.01 (active). In the case of GGAUCUUCAGGAAAACAGATT against Fam181b it was -0.955; in that of GGAAGAUAACCAUUUUGAATT against Setd4, -0.777; in that of GCCACUUACACUUACUUGATT against Olfr1331, -0.15. For the sequence GGACGUGUUCGGAAACCUATT against Psmc3ip, the z-score was 0.134. In the case of GGAAUACACUCAAUAUUGATT against Nupl1 it was -2.59 (active). On to GCCUAUGCAGCUCUCUCUGTT against Acat3, for which the z-score is 0.772. In the case of CCAUAGUUUUGGUUACCAATT against E330037G11Rik, the z-score is -0.213. Next, GGAAAUUGUCUUUGGCUUUTT against Otop1: -0.0923; CCUGUACAUUGUGUAAUGUTT against Pcdh8: 0.0925. As for UUCAUUCAUAUGGACAGUUTT against Psg19, the z-score was 1.73. Next, GCCUCCUGAAUGACCACAUTT against Klk1b27: 2.29 (active); GGUCUUCAUGAAAACCCUCTT against Polr2d: -0.967; CGUAUGAGUGCAAUACUAATT against Pcmtd1: 1.32. In the case of GCUGGUAGCAUUCUUAUCCTT against Xylt2 it was 0.529; in that of GCACAUGCCAUACAACCAUTT against Fads1, 0.655; in that of CCCAGCAUGGAUCAAGCACTT against Krt73, 0.864.

With GGGCCAUUUUAGGUCCUUUTT against Rbm7, the z-score was 0.112.

As for GGACAGAGCAUCACAGAAGTT against Tmem154, the z-score was -2.33 (active). In the case of CCAUGUCCUAACCUGAAACTT against Zic5 it was 0.372.

GGGUUGUUUGUCUUGUUCGTT against Rspo2: the z-score is 0.847.

For the sequence GCUGUGGAGAAGUGCUACUTT against Lce1b, the z-score was -0.907. Turning to CGUUUGAUACCAAAGAUUUTT against Onecut3, the z-score is -1.12.

In the case of GGCUGUCUUGUCCAAAUGUTT against Olfr1357, the z-score was -2.9 (active). Take CCAGACACGCAUUGCGAAATT against H2-M2: the z-score is 0.357. In the case of GGAUUCACUAGCAUUGUAGTT against Guca1b, the z-score was -0.725.

Turning to GCCCUGAACUACCUAGAAATT against Alg5, the z-score is 1.58.

Turning to “GGCCUUUGAGAAGAACAUUTT against Copz1”, the z-score is -2.16 (active). In the case of CCCUCAUGUUUCAUUUGUGTT against Glrx3 it was -0.454; in that of GGACAGAAUACGUGAGGAGTT against Septin5, -0.427; in that of GCGACAUAACUGCAUUCAATT against Kcnh1, 2.79 (active). Next, “CCGACCCAAUUAAUGAUCATT against Tlcd2”: -1.12. Next, CCAGCAAUGUACCAGUUCATT against Micos13: -2.02 (active).

As to CCUAUACAUGCUACUGAACTT against Itga9, the z-score was -0.723.

Take CCUUACUCAAGAUCCUGCUTT against Olfr1243: the z-score is -0.23. Next, GGUUCUGAUAUACGUGUUUTT against Rraga: 0.057; GGAAAGCUUCAAAAUGGUGTT against Foxj2: -1.26; GGUUCAGAUCCCUAAAAUATT against Ago4: -0.557. As to GGAGAACUUAAAGCACAAUTT against Plxnb1, the z-score was 0.179.

Consider GUUCUAUGGUAGACAUUAUTT against Gm5414, for which the z-score is -2.35 (active). Take GCCAGAUCAUUGUAUCAAUTT against Tmx3: the z-score is 1.27. Next, CCUAUGCUUUUUUGUAAGATT against Il13ra2: 0.126; “GCUGUAUCAGUCUUUCUAUTT against Cyp27b1”: 0.442. As for GCUUUAAAUAGAGACUAUCTT against Sox30, the z-score is 1.15.

Consider GGACAUCAUCCAGGAAAACTT against Bcar3, for which the z-score was -0.347. Next, GGAAAAUUGGCCAAAAUAATT against Pdcl: -0.0308.

Take GGCUGAAAGUGAAGAAACGTT against Srp68: the z-score was -2.11 (active).

Consider GGAGGCAGUGUUUUGUCAATT against Fgd4, for which the z-score is -0.912. Consider GGCUUACACAAAAAUCUGUTT against Camk2d, for which the z-score was -0.36. In the case of GGCCAGGUAACUCUUACAATT against Trpv1 it was 1.12; in that of GGGCUUUGUUUCCAAGUUGTT against Muc15, -0.285; in that of GGGUGUGUUGGAUACCUAUTT against Adig, 2.03 (active). Next, GGAGAUCUAUGACAAGAAATT against Idh1: -0.376; CCUCCUUUGGACAACGGGUTT against Cyp7a1: -1.34. GCACAACGGUUCGUUGUUATT against 4933427E11Rik: the z-score was -1.17. As for GGAUUCUGAAGUGUAAAGATT against Icos, the z-score was -0.764. Next, GGAAAUGUCUUAUGAUAACTT against Col5a1: 0.194; GAUUCUCAUCUCAAUAAGCTT against Serpinb9g: 0.439.

Take GGAAGAAGAAGGAGCUAGATT against Slu7: the z-score was -2.2 (active). In the case of “GCUGCUCGAUUGCUUUCCATT against 4930429B21Rik” it was 0.411; in that of GGAACUCUGUAGACAGAAUTT against Lpin1, 0.705.
